From PubChem BioAssay
LANA-H2A inh: blocks KSHV LANA binding to histone H2A/H2B; Q9QR71; cell-free LANA-H2A/H2B peptide, fluorescence polarization; inhibition, % (test concentration not listed); 320,000 tested, 0.6% active; AID 2629; in the data active means inhibition mostly above about 10%, no sharp cut-off; inactive means mostly below about 6.7%
HDAC3 inh: blocks human histone deacetylase 3. O15379. AID 2718. recombinant HDAC3, fluorogenic peptide/trypsin coupled, fluorescence. 320,000 tested, 0.15% active. inhibition, % at 8.3 µM; in the data active means inhibition above about 26%, passing the limit was not always enough; inconclusive means no clear call, values can overlap the other calls
Target sequence (O15379 whole entry, looked up): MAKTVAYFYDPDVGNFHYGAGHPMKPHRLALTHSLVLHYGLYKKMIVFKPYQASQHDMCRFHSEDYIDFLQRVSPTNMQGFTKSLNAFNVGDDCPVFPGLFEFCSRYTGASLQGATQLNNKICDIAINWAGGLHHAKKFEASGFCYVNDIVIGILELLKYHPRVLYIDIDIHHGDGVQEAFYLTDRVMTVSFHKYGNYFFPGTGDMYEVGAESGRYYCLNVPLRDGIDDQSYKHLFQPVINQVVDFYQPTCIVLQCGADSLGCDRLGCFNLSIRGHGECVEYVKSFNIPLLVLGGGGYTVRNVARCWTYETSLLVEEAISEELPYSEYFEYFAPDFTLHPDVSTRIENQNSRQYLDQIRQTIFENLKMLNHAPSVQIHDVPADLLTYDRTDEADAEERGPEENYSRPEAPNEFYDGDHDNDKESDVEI
DAGLB inhibitor: diacylglycerol lipase beta (human) inhibition; Q8NCG7; HEK293T DAGLB membrane lysate, EnzChek fluorogenic substrate; inhibition, % at 5.17 µM; 340,000 tested, 0.059% active; in the data active means inhibition above about 34%
iPSC survival up: increases survival of single human iPS cells | hiPSC single-cell survival, ATPlite luminescence; 100% = ROCK inhibitor wells, 0% = DMSO | survival enhancement, % at 20 µM | 360,000 tested, 0.044% active; in the data active means survival enhancement above about 18%;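 further: cells exposed to compounds for 16 hours before the ATP read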
A number is an active result; i = inactive; ? = inconclusive; nt = not tested or not shown; + = active, no number; ! = a repeat was not active. Shown are actives, neighbours in structure and some others; about 0.79% of the full set was active somewhere.

SMILES | LANA-H2A inh | HDAC3 inh | DAGLB inhibitor | iPSC survival up
Nc1cc(OC(=O)c2cccs2)nn1S(=O)(=O)c1ccc(F)cc1 | i | 70.0 | i | i
O=C1CCN2C=Nc3cccc4ccc1c2c34 | 114 | i | i | i
Cc1c(-c2ccccc2)oc2c(C(=O)OCC(=O)Nc3ccc(C(N)=O)cc3)cccc2c1=O | 28 | i | i | i
COc1ccccc1CNC(=O)CSc1nc2nc(C)cc(C)n2n1 | 50 | i | i | i
Cc1cc(C)c(S(=O)(=O)N2CCCCC2CCNC(=O)C(=O)NCc2cccnc2)c(C)c1 (stereo unspecified) | i | i | i | i
S=C(NCc1ccccc1)N/N=C/c1cccs1 | 13 | i | i | i
Cc1ccc(S(=O)(=O)Nc2nc(-c3ccccc3)cs2)cc1 | i | i | i | i
CCc1c2ccccc2nn1-c1ccccc1C(=O)C(C)=O | 10 | i | i | i
Cn1c(=O)cc(OCCCC(=O)Nc2cccc(Cl)c2)c2ccccc21 | nt | nt | nt | 21
CCn1c2ccccc2c2cc(NC(=O)c3ccc(=O)oc3)ccc21 | i | i | nt | i
NC(=S)Nc1ncc(C(F)(F)F)cc1Cl | 127.5 | i | i | i
O=C(c1ccc(Br)cc1)c1sc(N2CCOCC2)nc1-c1ccccc1 | i | i | i | i
CC(C)N1CC=C2C(C#N)=C(N)C(C#N)(C#N)C(c3ccccc3)C2C1 (stereo unspecified) | + | i | i | i
C=CCn1c(SCC(=O)Nc2ccc(-c3nc4ccc(C)cc4s3)cc2)nnc1-c1ccccc1 | 159 | i | i | i
COc1ccc(N(CC(=O)N/N=C/c2cc(Br)c(C)o2)S(=O)(=O)c2ccc(NC(C)=O)cc2)cc1 | 25.3 | i | i | i
COCc1ccc(C(=O)N2CCCC(Nc3ccc(F)c(F)c3)C2)s1 (stereo unspecified) | 95 | i | i | i
COc1ccc(OCCN2CCN(C(=O)c3ccc(OC)cc3)CC2)cc1 | 14.1 | i | i | i
CC(=O)NCc1ccc(S(=O)(=O)N2CCCN(C)CC2)cc1 | i | i | i | i
CNc1nnc(SCC(=O)N2c3ccccc3NC(=O)CC2C)s1 (stereo unspecified) | + | i | i | i
COc1ccccc1N1CCN(C(=O)c2cc(-c3ccc(C)cc3)on2)CC1 | i | i | i | i
Cc1ccc(-n2ncc(C#N)c2N)cc1 | i | i | i | i
c1ccc(CNc2ccc(N3CCOCC3)cc2)cc1 | 17 | i | i | i
O=C(NCc1ccc(F)cc1)c1cc(S(=O)(=O)N2CCCCC2)ccc1Cl | 79.3 | i | i | i
CC(C)(C)NC(=O)C[C@H]1C[C@H](C(=O)N2CCOCC2)[C@@]2(C)c3[nH]c4ccc(Cl)cc4c3CCN2C1=O | nt | nt | i | i
COc1ccc(C(CC(=O)c2ccccc2)CC(=O)c2ccccc2)cc1OC | i | i | i | i
SMILES | LANA-H2A inh | HDAC3 inh | DAGLB inhibitor | iPSC survival up
O=C(Oc1oc(-c2ccco2)nc1C=Nc1ccccc1)c1ccco1 | i | 90 | i | i
CC(=O)Nc1ccc(NC(=O)Nc2ccc(C)cc2C)cc1 | 15 | i | i | i
CCc1noc(C)c1C(=O)NNC(=O)c1ccccc1 | 97 | i | i | i
COc1cccc(Cn2cc(C)cc(NC(=O)NCc3ccccc3)c2=O)c1 | 23 | i | i | i
Cc1ccc(S(=O)(=O)c2nc(-c3ccccc3F)oc2N2CC(C)OC(C)C2)cc1 (stereo unspecified) | 58.6 | i | i | i
CCN(CCCc1ccccc1)CCCc1ccccc1 | 38 | nt | i | i
NC(=S)c1ncc(C(F)(F)F)cc1Cl | i | i | i | i
CCOC(=O)c1ccc(OC(=O)CCCCCN=C(N)N)cc1 | i | 92.8 | i | i
O=C(N/N=C1\C/C(=N\NC(=O)c2ccncc2)c2ccccc21)c1ccncc1 | i | i | i | i
O=C(COc1ccccc1)N1CCCCCCC1 | i | i | i | i
COc1ccc(S(=O)(=O)n2nc(OC(=O)c3cccs3)cc2NC(=O)c2cccs2)cc1 | i | 46.3 | i | i
Nc1cc(OC(=O)c2cccs2)nn1S(=O)(=O)c1ccccc1 | i | 95.8 | i | i
O=C1COc2ccc(N3C(=O)C=CC3=O)cc2N1 | i | i | nt | nt
CC(SC1=Nc2ccccc2C2CC=NN12)C(=O)NC1(C#N)CCCCC1 (stereo unspecified) | i | i | i | i
Cc1ccc2nc(N/N=C/c3ccccc3C#N)nc(-c3ccccc3)c2c1 | i | i | i | i
CSC[C@H]1CN(CCc2ccccc2)C(=O)[C@@H]1CC(=O)Nc1ccccc1 | nt | nt | i | i
CCNC(=O)C1(C)CCCN(C(=O)c2ccc(C(F)(F)F)nc2C)C1 (stereo unspecified) | nt | nt | nt | i
CCCCCCn1nc(C(=O)N(CCOC)c2c(N)n(CCCC)c(=O)[nH]c2=O)c2ccccc2c1=O | 17.5 | i | i | i
O=C(O)CC/C(=N/NC(=O)CNC(=O)c1ccc2c(c1)OCCO2)c1ccccc1 | i | i | i | i
Nc1ccn(C(C=O)CC(C=O)CO)c(=O)n1 (stereo unspecified) | nt | nt | nt | i
CN1[C@@H]2CC[C@H]1CC(OC(=O)C(CO)c1ccccc1)C2 (stereo partly specified) | 36! | i | i | i
COc1ccc(NC2CCCN(C(=O)c3c(C)noc3C)C2)cc1 (stereo unspecified) | i | i | i | i
O=C(CN(Cc1ccccc1)S(=O)(=O)c1ccc(Br)cc1)NCC1CCCO1 (stereo unspecified) | i | i | i | i
O=C(Oc1ccc([N+](=O)[O-])cc1)c1cccnc1 | i | 32 | i | i
COc1cccc(C(=O)O/N=C(\N)c2ccccn2)c1OC | i | i | i | i
SMILES | LANA-H2A inh | HDAC3 inh | DAGLB inhibitor | iPSC survival up
COC(=O)c1ccc(Nc2c([N+](=O)[O-])c(=O)oc3ccccc23)cc1 | i | i | i | i
CC(C)(C)c1ccc(SCCc2cccnc2)cc1 | 14 | i | i | i
COC(=O)c1cc(O)c(O)c(O)c1 | i | i | i | i
Oc1[nH]c2ccccc2c1N=Nc1ccccn1 | nt | nt | i | i
CCOC(=O)N1CC(=O)Nc2ccc(Br)cc2C1c1ccccc1 (stereo unspecified) | 105.6 | i | i | i
C=CCOc1ccc(/C=C/C(=O)OCC(=O)NCC(=O)Nc2c(C)cc(C)cc2C)cc1 | i | i | i | i
Cn1ccnc1SCC(=O)c1ccc(C#N)cc1 | i | 36.1 | i | i
CCc1nc2ccc(C(=O)N3CCN(C(=O)c4ccco4)CC3)cn2c1N(C)C(=O)c1cccc(OC)c1 | nt | nt | nt | i
O=C(NC1CCSc2ccccc21)c1cc(S(=O)(=O)N2CCOCC2)ccc1Cl (stereo unspecified) | i | i | i | i
CC1(C(=O)NS(=O)(=O)c2ccccc2Cl)CCN1C(=O)c1ccco1 (stereo unspecified) | nt | nt | nt | i
CC(C)Oc1ccc(Cl)cc1Nc1nc(NCCO)nc(N2CCCC2)n1 | i | 28 | i | i
CCOC(=O)c1c(CSc2ccccc2)n(C)c2ccc(O)c(CN3CCOCC3)c12 | 18 | i | i | i
